{
  "source": "the supplement of paper PMC3334620",
  "note": "The full ranking holds about 33,000 sequences; the median of “E-score (-0.5 to 0.5)” is about -0.021, and the highest 2% start at about 0.32. The full list was thinned out, with the highest values kept by preference.",
  "data": [
    {"molecular_target": "T1, Zap1 (UniProt P47043)", "T1 sequence": "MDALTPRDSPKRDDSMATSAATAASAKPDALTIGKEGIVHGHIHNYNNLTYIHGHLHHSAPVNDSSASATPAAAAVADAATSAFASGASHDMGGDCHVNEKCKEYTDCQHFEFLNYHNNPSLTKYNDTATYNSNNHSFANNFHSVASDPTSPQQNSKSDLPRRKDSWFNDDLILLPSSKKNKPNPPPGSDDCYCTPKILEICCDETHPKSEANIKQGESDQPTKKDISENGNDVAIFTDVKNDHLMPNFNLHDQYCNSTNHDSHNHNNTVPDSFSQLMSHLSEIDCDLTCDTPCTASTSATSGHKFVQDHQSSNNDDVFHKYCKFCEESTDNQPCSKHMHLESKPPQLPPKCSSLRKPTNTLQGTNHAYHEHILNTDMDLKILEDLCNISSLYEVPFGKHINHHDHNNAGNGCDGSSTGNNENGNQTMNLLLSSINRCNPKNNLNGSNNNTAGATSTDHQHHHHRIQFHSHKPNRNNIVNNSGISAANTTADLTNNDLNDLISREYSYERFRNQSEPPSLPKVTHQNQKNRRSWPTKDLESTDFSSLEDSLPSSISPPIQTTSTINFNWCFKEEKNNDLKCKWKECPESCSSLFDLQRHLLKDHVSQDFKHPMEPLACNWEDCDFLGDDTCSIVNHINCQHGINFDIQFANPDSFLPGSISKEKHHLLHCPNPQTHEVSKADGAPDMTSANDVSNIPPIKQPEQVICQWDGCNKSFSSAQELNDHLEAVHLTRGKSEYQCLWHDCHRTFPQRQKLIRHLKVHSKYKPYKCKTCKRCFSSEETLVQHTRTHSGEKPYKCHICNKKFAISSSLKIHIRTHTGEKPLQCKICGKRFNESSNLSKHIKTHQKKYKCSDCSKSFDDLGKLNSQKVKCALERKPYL", "assay": "PBM E-score (8-mer binding enrichment) (E-score (-0.5 to 0.5)); higher = stronger / more preferred TF binding", "conditions": "protein concentration: 200 nM; construct: GST-full length", "method": "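Universal 'all 10-mer' protein binding microarrays (Agilent AMADID 015681) probed with GST-tagged S. cerevisiae TFs (full-length or DBD) made by in vitro transcription/translation (PURExpress), about 100-200 nM. Bound TF was detected with fluorescent anti-GST. Each ungapped 8-mer (which stands for itself and its reverse complement) is scored by the PBM enrichment score (E-score), a modified Wilcoxon-Mann-Whitney statistic from -0.5 to +0.5, computed with the Universal PBM Analysis Suite. Scale: above 0.35 generally sequence-specific binding.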", "values": [
      {"sequence": "CAGATTTC", "PBM E-score": -0.097},
      {"sequence": "AAACCAGA", "PBM E-score": 0.165},
      {"sequence": "AGCGTACT", "PBM E-score": -0.127},
      {"sequence": "CCAGGGAC", "PBM E-score": -0.163},
      {"sequence": "GGGGTAAC", "PBM E-score": 0.37},
      {"sequence": "CCGGGTAA", "PBM E-score": 0.246},
      {"sequence": "AGGGTTTG", "PBM E-score": 0.292},
      {"sequence": "GCAACCTA", "PBM E-score": 0.106},
      {"sequence": "AAGGTTTG", "PBM E-score": 0.176},
      {"sequence": "TACGACGA", "PBM E-score": -0.0483},
      {"sequence": "CAGATTAC", "PBM E-score": 0.0563},
      {"sequence": "CATGCTGG", "PBM E-score": -0.0654},
      {"sequence": "GGGACCCA", "PBM E-score": 0.198},
      {"sequence": "AATCAGTA", "PBM E-score": -0.0224},
      {"sequence": "AGTTCAGG", "PBM E-score": 0.0101},
      {"sequence": "GCATGGAA", "PBM E-score": -0.169},
      {"sequence": "GGTTAGGA", "PBM E-score": 0.296},
      {"sequence": "AGTGCGAA", "PBM E-score": -0.172},
      {"sequence": "CATGGTTC", "PBM E-score": 0.132},
      {"sequence": "CTAGCTCA", "PBM E-score": -0.147},
      {"sequence": "AACGGCGA", "PBM E-score": 0.0503},
      {"sequence": "AGTCGCGA", "PBM E-score": 0.113},
      {"sequence": "CCGATAGC", "PBM E-score": -0.225},
      {"sequence": "TAACCGGA", "PBM E-score": 0.364},
      {"sequence": "ACCCAAAA", "PBM E-score": 0.345},
      {"sequence": "ACTGGTTC", "PBM E-score": 0.0663},
      {"sequence": "GCTGGTCA", "PBM E-score": 0.0223},
      {"sequence": "AGGGTTCA", "PBM E-score": 0.146},
      {"sequence": "TTAACCAA", "PBM E-score": 0.317},
      {"sequence": "GAGGTACA", "PBM E-score": 0.155},
      {"sequence": "ACCCTAAC", "PBM E-score": 0.414},
      {"sequence": "CGCATACG", "PBM E-score": -0.12},
      {"sequence": "AGTACCAT", "PBM E-score": 0.127},
      {"sequence": "GCCACCCA", "PBM E-score": -0.0281},
      {"sequence": "ACAACCCT", "PBM E-score": 0.443},
      {"sequence": "ACCCCTTA", "PBM E-score": 0.344},
      {"sequence": "CAACCCCG", "PBM E-score": 0.211},
      {"sequence": "CAGCCCAC", "PBM E-score": -0.113},
      {"sequence": "ACAAAAAC", "PBM E-score": 0.182},
      {"sequence": "CCGCGCGA", "PBM E-score": 0.124},
      {"sequence": "TGGATTAA", "PBM E-score": 0.0758},
      {"sequence": "ATGGATTG", "PBM E-score": -0.0434},
      {"sequence": "ATCCTTTA", "PBM E-score": 0.092},
      {"sequence": "ATTATACC", "PBM E-score": 0.338},
      {"sequence": "ACCTTGAA", "PBM E-score": 0.337},
      {"sequence": "AAGTACGC", "PBM E-score": -0.152},
      {"sequence": "ACGTCTGC", "PBM E-score": -0.272},
      {"sequence": "CCAGAGTC", "PBM E-score": 0.0266},
      {"sequence": "CCCTACGC", "PBM E-score": -0.17},
      {"sequence": "CTTACAAA", "PBM E-score": 0.0824},
      {"sequence": "CAGCTGTA", "PBM E-score": -0.203},
      {"sequence": "AGGGGTAC", "PBM E-score": 0.398},
      {"sequence": "CCCATTAA", "PBM E-score": -0.0317},
      {"sequence": "CACGGTTC", "PBM E-score": -0.13},
      {"sequence": "AACGTACT", "PBM E-score": 0.0257},
      {"sequence": "CACCAAGA", "PBM E-score": 0.0172},
      {"sequence": "ATTATACA", "PBM E-score": 0.0605},
      {"sequence": "AGTGACCC", "PBM E-score": 0.347},
      {"sequence": "CGGTACAG", "PBM E-score": 0.12},
      {"sequence": "ACCCACCA", "PBM E-score": 0.177},
      {"sequence": "CCCCATAG", "PBM E-score": 0.201},
      {"sequence": "TAAGGGTA", "PBM E-score": 0.433},
      {"sequence": "AACCTTTA", "PBM E-score": 0.398},
      {"sequence": "AAAGGTAT", "PBM E-score": 0.293},
      {"sequence": "GAACCTAA", "PBM E-score": 0.194},
      {"sequence": "GACTAGAC", "PBM E-score": -0.101},
      {"sequence": "CGATCCAC", "PBM E-score": 0.00013},
      {"sequence": "GGTAACCA", "PBM E-score": 0.461},
      {"sequence": "CGGTGACA", "PBM E-score": 0.193},
      {"sequence": "AGCCTTGG", "PBM E-score": -0.208},
      {"sequence": "AACCTCGA", "PBM E-score": 0.367},
      {"sequence": "AACCTGTA", "PBM E-score": 0.324},
      {"sequence": "CGGGTATC", "PBM E-score": 0.252},
      {"sequence": "AACAGGCG", "PBM E-score": -0.32},
      {"sequence": "GGCCCTAC", "PBM E-score": 0.0088},
      {"sequence": "GTGACCCA", "PBM E-score": 0.389},
      {"sequence": "AAGGGGTG", "PBM E-score": 0.167},
      {"sequence": "ATCCTTAG", "PBM E-score": -0.192},
      {"sequence": "GACTCGGA", "PBM E-score": -0.237},
      {"sequence": "ATACCTCA", "PBM E-score": 0.223},
      {"sequence": "AGGTTGCC", "PBM E-score": 0.088},
      {"sequence": "GCCCAAAA", "PBM E-score": 0.179},
      {"sequence": "AAACCGAA", "PBM E-score": 0.114},
      {"sequence": "CACCCAAA", "PBM E-score": 0.255},
      {"sequence": "GTAGGGCA", "PBM E-score": -0.143},
      {"sequence": "AAACCTAC", "PBM E-score": 0.194},
      {"sequence": "AGGTTGTC", "PBM E-score": 0.242},
      {"sequence": "ATACCTTA", "PBM E-score": 0.184},
      {"sequence": "AGGGTGGA", "PBM E-score": 0.163},
      {"sequence": "AGTGCAAC", "PBM E-score": 0.0909},
      {"sequence": "CCGGTACC", "PBM E-score": 0.414},
      {"sequence": "ACTAACTG", "PBM E-score": 0.126},
      {"sequence": "ACGTGACC", "PBM E-score": 0.249},
      {"sequence": "AACCATAA", "PBM E-score": 0.41},
      {"sequence": "AAAACATA", "PBM E-score": 0.0671},
      {"sequence": "AACCATAC", "PBM E-score": 0.159},
      {"sequence": "GGGTAACA", "PBM E-score": 0.334},
      {"sequence": "ACGAAATG", "PBM E-score": 0.0348},
      {"sequence": "ACCCGAAG", "PBM E-score": 0.197},
      {"sequence": "CGTTATAC", "PBM E-score": -0.00572},
      {"sequence": "ACAGGGTG", "PBM E-score": 0.199},
      {"sequence": "ATAAGGTA", "PBM E-score": 0.231},
      {"sequence": "CTAACCAC", "PBM E-score": 0.325},
      {"sequence": "CACCCTCC", "PBM E-score": 0.326},
      {"sequence": "AGGTATCA", "PBM E-score": 0.116},
      {"sequence": "CCCCCTTA", "PBM E-score": -0.365},
      {"sequence": "AGTCAGGC", "PBM E-score": -0.101},
      {"sequence": "GCAAGGTA", "PBM E-score": 0.265},
      {"sequence": "CAACCCCC", "PBM E-score": -0.212},
      {"sequence": "CGTACGAC", "PBM E-score": -0.126},
      {"sequence": "CGGGTCAC", "PBM E-score": 0.374},
      {"sequence": "ATGACCAC", "PBM E-score": 0.289},
      {"sequence": "AGGGGTGA", "PBM E-score": 0.219}
    ]}
  ]
}
